# Whole data set: some 68,000 sequences, median “fluorescence intensity (a.u.)” near 9,100, cut for the highest 2% near 16,000. What follows is part of a selection rich in the highest values, with near analogues and random picks from the rest.
# Target: OsWRKY34 (Oryza sativa, UniProt Q0JBA9 1-250)
# Experiment: protein-binding microarray (RPBM); PBS, 2% BSA, 51.3 ng/ul salmon testes DNA, 50 uM zinc acetate, 200 nM TF, 25 C, 1 h; high values mean tight binding
# Details: protein: recombinant; tags: N-terminal polyhistidine and DsRed monomer fusion (pET32a); label: CyDye5-dUTP incorporated in the synthesized complementary strand; 3' TTTTT single-stranded linker to array surface; dsDNA, one strand shown
# Summary of the method: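 Transcription factors were made in E. coli BL21-CodonPlus as N-terminal fusions to a polyhistidine tag and DsRed, then purified on Ni–NTA. After primer extension with Cy5-dUTP and blocking with 2% BSA, a custom Agilent array was exposed for 1 h at 25 °C to 200 nM protein in PBS, 2% BSA, salmon testes DNA and 50 µM zinc acetate. Washed arrays were scanned on an Axon 4000B, and the binding signal is per-feature fluorescence intensity in arbitrary units.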
# Sequence of OsWRKY34 (Q0JBA9 entry or part of it): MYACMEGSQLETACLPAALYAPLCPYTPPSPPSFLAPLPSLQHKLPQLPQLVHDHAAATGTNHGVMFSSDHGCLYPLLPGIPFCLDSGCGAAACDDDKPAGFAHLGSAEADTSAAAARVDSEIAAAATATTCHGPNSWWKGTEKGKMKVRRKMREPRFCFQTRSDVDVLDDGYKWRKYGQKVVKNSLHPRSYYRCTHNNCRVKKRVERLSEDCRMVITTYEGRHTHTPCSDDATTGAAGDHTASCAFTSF
row,Sequence,binding signal
1,TTTTTACACGCGTTTTTTTTACATTGTCGTTTTTTTTTTGCGGAGTCACCTAGTGCAG,13500 fluorescence intensity (a.u.)
2,CCTATTCTAACACTGACGGGTGGGTCTCACAGGGTGACTCCGGAGTCACCTAGTGCAG,16900 fluorescence intensity (a.u.)
3,GGCTTTGTATTTTGGTGTTGAGTCCCTTCCATACAAGAACCGGAGTCACCTAGTGCAG,8040 fluorescence intensity (a.u.)
4,GTTTGACACTTTTAGTACGTGTTTGACCATTTGTTTTATTCGGAGTCACCTAGTGCAG,10200 fluorescence intensity (a.u.)
5,CCTCATCACAAAATGTTTGACGCTGTTGACTTTTTTAAAACGGAGTCACCTAGTGCAG,15900 fluorescence intensity (a.u.)
6,ATGAACTTAGTTGTTTTTTTTTGGGTTTTACTTGCATAATCGGAGTCACCTAGTGCAG,8220 fluorescence intensity (a.u.)
7,CGTATACCTCGGAGAAGTTCTCATCCGCTGACGTGTCCCGCGGAGTCACCTAGTGCAG,19600 fluorescence intensity (a.u.)
8,TTTTCAATTTTCTGGTTGAGTAGGGGTTCGGAATTTTCTTCGGAGTCACCTAGTGCAG,10600 fluorescence intensity (a.u.)
9,CTGGATCTCCTCTCTCTCTCTCTCTCTCTGTCCTTCTTCTCGGAGTCACCTAGTGCAG,10800 fluorescence intensity (a.u.)
10,GTGCAGCAATCATCTCGTCCACCTCACCTTACCCGAAACCCGGAGTCACCTAGTGCAG,8340 fluorescence intensity (a.u.)
11,AAACACCAGCGCGGCCCTCGCCCTCGCCGTCGCCATTTCCCGGAGTCACCTAGTGCAG,8520 fluorescence intensity (a.u.)
12,ATTAATTCTGTTTTTTTCAAGTCTCTCTCGCTCTCGCTCCCGGAGTCACCTAGTGCAG,8820 fluorescence intensity (a.u.)
13,TTCTTCGTTTTTCTGAGTACGATCTCCCAGGGTTATAATCCGGAGTCACCTAGTGCAG,8850 fluorescence intensity (a.u.)
14,CCGCCGCCGTTCCGTTTTTTCTCTCTCGCGCCGCCGCCAGCGGAGTCACCTAGTGCAG,17300 fluorescence intensity (a.u.)
15,GGAGGTCAGGATTGTTGTGGTGGGGAATTGGAGGGAAATGCGGAGTCACCTAGTGCAG,19600 fluorescence intensity (a.u.)
16,ACGGTTGTGTATTTCATAGTAGGGTGTAAATGTACGCTGACGGAGTCACCTAGTGCAG,8030 fluorescence intensity (a.u.)
17,AGCATATCAGCCACTCTTTCTTCTTTGTCTTTATCAACTCCGGAGTCACCTAGTGCAG,8250 fluorescence intensity (a.u.)
18,ATGATTTTTGGGTCATTTGGTTTGTTTTTGACTTTTGCAACGGAGTCACCTAGTGCAG,12100 fluorescence intensity (a.u.)
19,CGTCGTGGCGGGTTCATCGGGAGGGGATTATTGATTTAGTCGGAGTCACCTAGTGCAG,21100 fluorescence intensity (a.u.)
20,GGGTTTGGGGATCGATTGATTTATAGGCTTTTTTGTTTTTCGGAGTCACCTAGTGCAG,8810 fluorescence intensity (a.u.)
21,ACTAAGTGCGTGATTGTTTCAGATTTGTTTGGGTTGCGGTCGGAGTCACCTAGTGCAG,9410 fluorescence intensity (a.u.)

row,Sequence,binding signal
1,GAGCCCGTACTCATTTCTCGCCAAGTGCACCACTTCACTCCGGAGTCACCTAGTGCAG,10700 fluorescence intensity (a.u.)
2,GTAACCCTAATTTCAGAAACTAAACACAGTCACGTAAGAACGGAGTCACCTAGTGCAG,65500 fluorescence intensity (a.u.)
3,GATCCGACTCCTACTTCTAACGTAGATTTTCGGCCTTTATCGGAGTCACCTAGTGCAG,8370 fluorescence intensity (a.u.)
4,GGGGAGGCGAGGCGGCGAGGTTATAAAAACGGTGGGGTGGCGGAGTCACCTAGTGCAG,12200 fluorescence intensity (a.u.)
5,ATGCCATTTTTCCCGTTTGTTGCAATTGCAAAACATTTTTCGGAGTCACCTAGTGCAG,8580 fluorescence intensity (a.u.)
6,ACTTTCTTTTTTTCTTTTTAACCTTGACCTTTACTGGCATCGGAGTCACCTAGTGCAG,8690 fluorescence intensity (a.u.)
7,TCTCTTTTCTCATTTATTCACTTGCCACATCATTTTTCATCGGAGTCACCTAGTGCAG,8900 fluorescence intensity (a.u.)
8,TGTGGGACAGGATGGTCACTAATTTCCGGTTTTGGTTTTACGGAGTCACCTAGTGCAG,8480 fluorescence intensity (a.u.)
9,ACTATTGACTTTTTTTCTATGTTAGACCATTCATTTTATTCGGAGTCACCTAGTGCAG,12300 fluorescence intensity (a.u.)
10,GGATACGGCACCTTTGCGAGCTGCGTCGACCGCTCCGCCGCGGAGTCACCTAGTGCAG,9650 fluorescence intensity (a.u.)
11,GTTTGATTTGGTGAGGCGGGCGGTGTGCGCGTGGTGGTCTCGGAGTCACCTAGTGCAG,8680 fluorescence intensity (a.u.)
12,TTTTTTTCTGGGGTTGCTTAGAATGGTACTAACTATGATTCGGAGTCACCTAGTGCAG,8900 fluorescence intensity (a.u.)
13,CTCTCGACCACTTCCATTCCTTCCCGGGCTCGCCGCGCCGCGGAGTCACCTAGTGCAG,9780 fluorescence intensity (a.u.)
14,CTTCCCTAAATGTTTAACGCCATTGACTTTTTTAAACATGCGGAGTCACCTAGTGCAG,12900 fluorescence intensity (a.u.)
15,CCCACCTCGCCTTTCGATTGCGCGATCACCCACCTTTATACGGAGTCACCTAGTGCAG,10000 fluorescence intensity (a.u.)
16,ATTACCACTGATGCTGCTTGGTTCGCAATACTTGCTTCTTCGGAGTCACCTAGTGCAG,9730 fluorescence intensity (a.u.)
17,ATTGTCTTGGCTGCTGTCTTTATAGTATTCACTCATCTGCCGGAGTCACCTAGTGCAG,18500 fluorescence intensity (a.u.)
18,ACTTTAGTTTTTTTCCGTTGCAGCACACGGTTTTTTTTAACGGAGTCACCTAGTGCAG,9170 fluorescence intensity (a.u.)
19,CTTCCTCCGTTTCACAATGTAAGTCGTTCTAGCATTTTTCCGGAGTCACCTAGTGCAG,8110 fluorescence intensity (a.u.)
20,ACCTTGGACAACTGACTTCTCTACAGACATTAACCTTTTTCGGAGTCACCTAGTGCAG,8730 fluorescence intensity (a.u.)
21,GGCGGCGGCGGCAGGGGCGGCGGAGGGTTGGCGGCGGCGGCGGAGTCACCTAGTGCAG,11000 fluorescence intensity (a.u.)

row,Sequence,binding signal
1,GACACTGCCACCTCACTCTCCACTCCACTATATATACCCTCGGAGTCACCTAGTGCAG,12100 fluorescence intensity (a.u.)
2,GGTAGATTATATTAGGTTTTTCTTCGTGTTGTATTCACGACGGAGTCACCTAGTGCAG,8720 fluorescence intensity (a.u.)
3,GAGGGGAGGGGTTTGGTTTGCTTGGACACTTTGGTTTGGTCGGAGTCACCTAGTGCAG,20100 fluorescence intensity (a.u.)
4,GTGTGTGCTGTGGTGGAGAGGAGAAAGGGAGGAAGAAGAGCGGAGTCACCTAGTGCAG,8140 fluorescence intensity (a.u.)
5,AACCTCAATTTTGTTTGTTTTGCCTTTTGGTTCAAATACTCGGAGTCACCTAGTGCAG,8180 fluorescence intensity (a.u.)
6,TTTTGTTCGCTACTATAGGCCCACACGTCTGTGCCCATGGCGGAGTCACCTAGTGCAG,8660 fluorescence intensity (a.u.)
7,GTCCGTCTTGTTTTCTCCTGCGTCACAATTGTCCCGTATTCGGAGTCACCTAGTGCAG,18500 fluorescence intensity (a.u.)
8,CCAACCACTCCATCATCATTCGCAATCCAATCTCGCTCTTCGGAGTCACCTAGTGCAG,9230 fluorescence intensity (a.u.)
9,AGGTTCCGGGAGGGCGGGGTGGAGCACGAGGCGGCGGTGCCGGAGTCACCTAGTGCAG,10600 fluorescence intensity (a.u.)
10,TCCAACTCACTTATCTCGTTTTCCGCGCACACGTTTTTTACGGAGTCACCTAGTGCAG,16500 fluorescence intensity (a.u.)
11,CGTATGCTCCTTAGGTGATACTATGTCCCTATTTGCTTCACGGAGTCACCTAGTGCAG,8180 fluorescence intensity (a.u.)
12,AACTTTACAATTTTTTTATGTCATCCATGTCACATGTTTTCGGAGTCACCTAGTGCAG,9030 fluorescence intensity (a.u.)
13,ATCTTATGGTGTATTTTTTTTTTCTCCGGTGCAGGTTGGTCGGAGTCACCTAGTGCAG,8260 fluorescence intensity (a.u.)
14,CCACAGCGCCTCCACTGCCTGCAGGGACGCCACCGCTACCCGGAGTCACCTAGTGCAG,8450 fluorescence intensity (a.u.)
15,CCTCCATTCTTCAGTTTTAATGCATCCTCTTCATCACTTCCGGAGTCACCTAGTGCAG,11800 fluorescence intensity (a.u.)
16,GGAGAGGGAGCGGGAGAGGGAGGATTGGAGGATGTGGGGACGGAGTCACCTAGTGCAG,8940 fluorescence intensity (a.u.)
17,GTTGGAGTTGGAGGAGGTGGTGCCGTGGTGGGGATTGATGCGGAGTCACCTAGTGCAG,10500 fluorescence intensity (a.u.)
18,TTTTCTTTGCTTTTCGGTTTCGTTCTCCGTTTTGGTTTTTCGGAGTCACCTAGTGCAG,12400 fluorescence intensity (a.u.)
19,GGTGTTTGGTTGGAGGGATTAAAGTGGGGCTAAACTTTAGCGGAGTCACCTAGTGCAG,9950 fluorescence intensity (a.u.)
20,AGAGGGAGTATTATGTTTATGCTTTTAATTTTTCACTTTGCGGAGTCACCTAGTGCAG,9150 fluorescence intensity (a.u.)
21,GGAGATCTTATACCCGATTTTACTGTTGAGGATTGTGACTCGGAGTCACCTAGTGCAG,8640 fluorescence intensity (a.u.)

row,Sequence,binding signal
1,ATATTTGATGCCGTTGACTTTTTAAAATATATTTGATCATCGGAGTCACCTAGTGCAG,16400 fluorescence intensity (a.u.)
2,CTCAGTCGACCAATCGTTGATCGCCACGTCGGCTGTTCTTCGGAGTCACCTAGTGCAG,8350 fluorescence intensity (a.u.)
3,CATCGATCGCACTAGTGTCGCTCTCTGGAAGTAATAGCCTCGGAGTCACCTAGTGCAG,8110 fluorescence intensity (a.u.)
4,CCTCTCTGATTCGTCACCGCCACCGCCGCGTCGTCCCGCGCGGAGTCACCTAGTGCAG,9730 fluorescence intensity (a.u.)
5,GTTTTGTATGGTTCTCTGGATATATTACTGCCTGTAAATTCGGAGTCACCTAGTGCAG,8320 fluorescence intensity (a.u.)
6,AAACCTCCACCACCACCGCCACCACCGCCGCGCAAAACCCCGGAGTCACCTAGTGCAG,8700 fluorescence intensity (a.u.)
7,GATGGACATTGTTTGCCATCACCGTCAACGACCGTTGACTCGGAGTCACCTAGTGCAG,12900 fluorescence intensity (a.u.)
8,GACACCGTTGACTTTTTAAGTACGTGTTTGACCATTCGTCCGGAGTCACCTAGTGCAG,43700 fluorescence intensity (a.u.)
9,GTCTCCGCCATCGTTGTCGCCGTCGCCTCGCGCCACCACGCGGAGTCACCTAGTGCAG,8230 fluorescence intensity (a.u.)
10,TAGTTCATCCTTGACATCAAGTGGGTTGCTAGTCTCATTCCGGAGTCACCTAGTGCAG,9450 fluorescence intensity (a.u.)
11,TTTTACCAACTTTCTTAATACTCGTGTCCACCTAAAAAATCGGAGTCACCTAGTGCAG,8440 fluorescence intensity (a.u.)
12,TCTTAGACGGTCCTGACTCGAGGCCCATATATATGCTGGGCGGAGTCACCTAGTGCAG,19900 fluorescence intensity (a.u.)
13,AAAATCTGTCATCGTCGTATCATGCATGTCGAATGTTTTGCGGAGTCACCTAGTGCAG,8380 fluorescence intensity (a.u.)
14,TTTATACTCCTTCTGTTTCATATTATTTTTTTCTACTAGTCGGAGTCACCTAGTGCAG,8860 fluorescence intensity (a.u.)
15,GTTAGCTTCTACATTTCTCGTTTCTGCTGAAAATAGTGGACGGAGTCACCTAGTGCAG,9540 fluorescence intensity (a.u.)
16,CTTCGTTTTTTAATAGATGACGCCGTTGACTTTTTCTCACCGGAGTCACCTAGTGCAG,22000 fluorescence intensity (a.u.)
17,TTGATTTCTCTGAGTTTGTGTTCTTGGCATCATCATCATTCGGAGTCACCTAGTGCAG,11400 fluorescence intensity (a.u.)
18,ACGCCGTTGACTTTTTTAAACATGTTTAACCGTTCATCTTCGGAGTCACCTAGTGCAG,47400 fluorescence intensity (a.u.)
19,ACTTCTACTCCTACTTCCCTGTGTGGCCCACAGCTAGATACGGAGTCACCTAGTGCAG,10300 fluorescence intensity (a.u.)
20,AATTTCGGAAGGGTTGGTTTAGGCAGTAATATTCTCCATTCGGAGTCACCTAGTGCAG,8280 fluorescence intensity (a.u.)
21,ACCACCACCACCACCGCCCGCCAAGCGCGGCCCGCCCGACCGGAGTCACCTAGTGCAG,8720 fluorescence intensity (a.u.)
